Cav32 inh – inhibitors of human Cav3.2 T-type calcium channel; O95180; Cav3.2-expressing cells, Fluo-4 calcium fluorescence FDSS; stronger effect = lower value; B-score at 10 µM; 100,000 tested, 4% active; AID 449739;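 active = single-dose well whose peak fluorescence ratio is a statistical outlier from its plate by either plate-standardised score or position-corrected B-score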
PostGolgi ctrl – yeast control strain growth, post-Golgi counter-screen. inhibition, % at 10 µM. AID 738. 98,000 tested, 5% active. efflux-deficient yeast background strain, growth absorbance A615, 16 h
sEH inhibitor – soluble epoxide hydrolase (human) inhibition | recombinant human sEH enzymatic activity assay | inhibition, % at 2 µM | 91,000 tested, 0.34% active | AID 707; in the data active = inhibition above about 80%
sEH activator – activators of human soluble epoxide hydrolase; purified human sEH enzymatic activity, activator screen; 91,000 tested, 0.04% active; P34913; activation, % at 2 µM; in the data active = activation above about 37%
PostGolgi yeast – growth inhibition of a yeast mutant, post-Golgi transport screen; post-Golgi transport phenotypic cell assay; inhibition, % at 10 µM; 98,000 tested, 0.9% active; AID 739;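 also: yeast cells grown in 1536-well plates; yeast grown about 18 h at 30C before absorbance read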
Starred values were filed as active, the others as inactive; x = no result shown. The list is not random: actives were taken first. Their share in the collection is about 7.8%. Rule as the data show it, unless noted: active = inhibition above about 30%; inactive = the rest.

SMILES	Cav32 inh	PostGolgi ctrl	sEH inhibitor	sEH activator	PostGolgi yeast
Cc1cc(NCCCn2ccnc2)n2ncc(-c3ccc(Cl)cc3)c2n1	1.15	47.4*	-4.6	7.6	6.5
Cc1cccc(N2CCN(C(=O)C(Cc3ccccc3)n3cccc3)CC2)c1C (centres undefined)	-4.73*	13.9	1.8	-0.1	-2.7
C=CCOC(=O)C(C#N)c1nc2ccccc2nc1N1CCN(c2ccccc2OC)CC1 (centres undefined)	-9.25*	12.1	x	x	3.9
CC(=O)c1ccc(NC(=O)CSc2nnc(Cc3cccn3C)n2-c2ccc(F)cc2)cc1	1.32	2.9	1.0	2.6	-6.1
COC(=O)C1=C(N)Oc2cc(C)n(Cc3cccnc3)c(=O)c2C1c1cccc(OC)c1OC (centres undefined)	1.72	7.0	1.5	-2.0	-0.5
CC(=O)N1CCN=C1SCc1ccccc1	0.417	6.5	x	x	-4.0
Cc1[nH]nc2c1C(Cc1ccccc1)C(C#N)=C(N)O2 (centres undefined)	0.902	-3.6	-3.9	4.4	-4.7
Cc1ccccc1OCCCC(=O)Nc1nccs1	-0.661	0.8	-9.7	7.7	-0.3
CCOC(=O)c1c(C)[nH]c(C(=O)COC(=O)CN2C(=O)C3CCCCC3C2=O)c1C (centres undefined)	-0.0212	5.6	8.8	-7.0	-4.8
O=C(CCC1CCCCC1)NNC(=O)NC12CC3CC(CC(C3)C1)C2	-2.65	22.7	83.8*	-83.6	1.6
N#Cc1c(C(F)(F)F)cc(-c2ccccc2)nc1SCc1nc(N)nc(N2CCOCC2)n1	-0.964	44.9*	x	x	-1.6
COc1cccc(Cn2cnc3c(NS(=O)(=O)c4cccc(Cl)c4Cl)c(C)c(C)cc32)c1	-5.39*	14.6	1.9	0.4	1.7
CC(=O)c1ccc(-n2nncc2C)cc1	-0.0334	6.5	-2.9	1.6	2.8
C=CCN(C(=O)CCC(=O)O)C1CC(=O)N(c2ccc(OCCC)cc2)C1=O (centres undefined)	-0.717	34.1*	x	x	-21.1
COc1ccc(Cl)cc1N1Cc2ccccc2C1	0.718	32.1*	8.2	-5.2	-5.4
Cc1ccc(OCC(=O)c2c(O)c3ccccc3oc2=O)cc1C	-8.31*	1.3	13.6	-13.8	4.5
CC1(c2nnc(Cc3ccccc3)o2)CC(c2ccncc2)=NO1 (centres undefined)	0.545	x	x	x	x
COCCNC(=O)C(C#N)c1nc2ccccc2nc1N1CCCCCC1 (centres undefined)	x	10.8	-15.4	13.4	5.5
COc1ccccc1N=c1scc(-c2ccc3c(c2)NC(=O)CO3)n1CC1CCCO1 (centres undefined)	-3.9*	1.4	x	x	7.7
CN(C)S(=O)(=O)N(CC(=O)N(Cc1ccccc1)Cc1ccccc1)c1ccccc1	-2.89	33.9*	-16.1	13.4	-5.8
O=C(O)C1=C[C@@H](c2ccc(Br)cc2)C[C@@H](OCCCCO)O1	1.63	x	x	x	x
Cc1ccc(NC(=O)CSc2nc3ccccc3c(=O)n2CCCN2CCCCC2)cc1C	-3.11	-2.4	5.9	-7.3	-3.3
Cc1cccc2c1N1C(=O)c3c(C(=O)O)cccc3C1CC2C (centres undefined)	0.0845	x	6.5	-4.1	x
Cc1ccc(NC(=O)c2cc(S(=O)(=O)N3CCCCC3)cs2)cc1	-4.8*	6.3	48.2	-46.7	0.7
[O-]/[N+](=C\c1ccncc1)c1ccccc1	x	10.3	x	x	6.1
SMILES	Cav32 inh	PostGolgi ctrl	sEH inhibitor	sEH activator	PostGolgi yeast
COc1ccc(-n2c(SCC(=O)Nc3ccccc3)nnc2-c2ccoc2C)cc1	-1.15	x	-7.2	7.8	x
Cc1c(C(=O)NCCSCc2ccc(Cl)cc2Cl)cccc1[N+](=O)[O-]	-1.01	54.5*	11.2	-9.0	1.0
COc1ccccc1C(=O)Nc1cccc(-c2cn3ccsc3n2)c1	0.186	38.2*	10.3	-6.5	2.2
COc1ccc(CC(=O)Nc2oc(-c3ccccc3)c(-c3ccccc3)c2C#N)cc1OC	-5.56*	-3.8	-0.5	0.1	-8.0
CCOc1ccc(S(=O)(=O)Nc2cccc(Cl)c2)cc1	-3.73*	x	2.2	-4.6	x
COc1ccc(NC(=O)CSc2nnc(CCC(=O)Nc3ccc(C)c(Cl)c3)n2C)cc1	0.215	4.3	3.2	-3.1	-4.8
CN(CC(CC(=O)Nc1nncs1)c1ccccc1)S(=O)(=O)c1ccc(Br)cc1 (centres undefined)	-9.53*	9.8	-21.0	20.1	1.4
CCn1c(=O)c2c(O)cc(=O)oc2c2ccccc21	1.18	1.8	-4.1	10.3	31.5*
O=c1c2ccccc2nc2n1C(CSc1ccc(Br)cc1)CN2 (centres undefined)	x	-4.8	1.2	-3.9	20.6
CCCC(=O)Nc1ccc(NC(=O)CCc2ccccc2)cn1	0.421	1.1	1.4	-0.1	30.5*
CC(C(=O)Nc1ccc(C(=O)O)cc1)N1C(=O)c2ccccc2C1=O (centres undefined)	-0.0154	-7.2	x	x	9.6
Cc1cc(Br)ccc1NC(=O)CCN1C(=O)c2ccncc2C1=O	0.764	32.7*	16.0	-14.9	8.6
O=C1c2cc(S(=O)(=O)NCCCO)ccc2-c2ccc(S(=O)(=O)NCCCO)cc21	x	-8.6	1.4	-1.5	3.3
Cc1ccc(S(=O)(=O)c2c(N)n(NC(=O)c3ccco3)c3nc4ccccc4nc23)cc1	-5.46*	6.7	0.2	1.5	13.7
O=[N+]([O-])c1ccc(N/N=C\c2cccn2-c2ccccc2)nc1	x	39.9*	-1.0	0.9	10.8
Cc1cc(C)nc(SCC(=O)Nc2sc3c(c2C#N)CCC(C)C3)n1 (centres undefined)	-0.126	x	8.7	-3.4	x
Cc1ccc(OCC(O)CN2CCN(c3ccccc3)CC2)cc1 (centres undefined)	-0.456	21.5	x	x	0.0
Cc1cc(NS(=O)(=O)c2ccc(NC(=O)C(C)Oc3ccc(Cl)cc3)cc2)no1 (centres undefined)	-0.213	3.9	-7.7	9.6	-0.5
Cc1ccc(N2C(=O)[C@@H]3C(c4ccc(F)cc4)=NO[C@@H]3C2=O)cc1	-0.562	-2.6	4.9	-5.5	27.9
CC(C)C[C@H](NC(=O)OC(C)(C)C)c1nnc(SCc2cccc(F)c2)o1	-3.42*	3.2	2.6	-2.7	-11.5
N/C(Cc1ccc(Cl)cc1)=N\OC(=O)c1cccc2ccccc12	-3.18	104.3*	-3.9	3.5	82.5*
COc1ccc(N2CCN(C(=O)CSc3nnc(CNc4ccccc4)o3)CC2)cc1	0.0314	-1.1	-11.8	11.7	3.0
N#Cc1cn(CCOc2ccccc2F)c2ccccc12	-2.66	57.9*	3.3	-1.0	-3.5
CCN(CC)S(=O)(=O)c1ccc(-c2nnc(SCc3nnc(-c4ccccc4)o3)o2)cc1	0.0601	-4.3	x	x	2.5
O=C(NCc1ccccc1)C12CN(Cc3ccccc3)CC1C(c1cccc([N+](=O)[O-])c1)=NO2 (centres undefined)	-3.43*	10.2	-6.4	12.7	-5.3
COc1ccccc1NC(=S)NCCc1ccccc1	0.565	7.9	-4.8	4.5	-2.4
O=C(CSc1nnc(-c2ccccc2)o1)OCc1ccccc1	0.224	1.9	7.3	-7.7	-4.7
Cc1cc(NC(=O)CSC2=NCCS2)no1	0.0391	30.5*	13.8	-15.4	-5.4
O=C(COC(=O)c1ccccc1Nc1ccc(SC(F)F)cc1)NCc1ccco1	0.504	32.3*	13.3	-13.6	-3.8
COc1ccc(-c2cnc(N)nc2-c2ccc(OC)cc2O)cc1	0.463	28.2	-22.8	19.3	-5.9

Screening data: PubChem BioAssay, several laboratories
